Source: PubChem BioAssay (Tox21)
Unmarked numbers belong to inactive results. Inconclusive results are not listed. A call without a number means that no potency is given here. Active and inactive are the calls of the source. Unless noted, calls come from the whole dose curve; as a rule, active = well fitted curve in the direction sought with a large enough effect in the repeat runs; inconclusive = weak or mixed curves; inactive = no such curve, though single readings can be large; an effect the other way counts as inactive or inconclusive.

Assays:
[1] = A CellTox Green Cytotoxicity Assay to monitor cytotoxicity in HepG2 cells - 8 hour (AID 1224890); note: nearly all actives have a fitted effect of over 45% in size; note: potency is the fitted concentration of half-maximal effect
In short: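 Measurements at 0, 8, 16, 24, 32 and 40 h of treatment captured CellTox Green fluorescence in HepG2 cells that had been co-plated with reagent and preincubated 5 h at 37 C/5% CO2.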

[2] = qHTS assay to identify small molecule antagonists of the estrogen receptor alpha (ER-alpha) signaling pathway using the BG1 cell line in the presence of 0.1 nM 17-beta-estradiol - cell viability counter screen (AID 1259241); note: nearly all actives have a fitted effect of over 40% in size
In short: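 VM7Luc4E2, 4,000 cells/well, phenol red-free medium + 10% charcoal-stripped FBS; 24 hr plating; cpd + 0.1 nM E2 final, 22 hr 37C/5% CO2; CellTiter-Fluor 30 min, fluorescence.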

[3] = qHTS assay to identify small molecule antagonists of the androgen receptor (AR) signaling pathway using the MDA cell line in the presence of 0.5 nM R1881 - cell viability counter screen (AID 1259242); note: nearly all actives have a fitted effect of over 45% in size
In short: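 Concentration-response screen of compounds for toxicity in MDA-kb2 reporter cells: 16 hr at 37C with 0.5 nM R1881, endpoint live-cell protease fluorescence measured in the reporter wells.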

[4] = biological target: Androgen receptor (Homo sapiens) (UniProt P10275); assay: qHTS assay to identify small molecule antagonists of the androgen receptor (AR) signaling pathway using the MDA cell line in the presence of 0.5 nM R1881 (AID 1259243); note: nearly all actives have a fitted effect of over 50% in size
Androgen receptor (Homo sapiens), sequence (P10275 whole entry, looked up): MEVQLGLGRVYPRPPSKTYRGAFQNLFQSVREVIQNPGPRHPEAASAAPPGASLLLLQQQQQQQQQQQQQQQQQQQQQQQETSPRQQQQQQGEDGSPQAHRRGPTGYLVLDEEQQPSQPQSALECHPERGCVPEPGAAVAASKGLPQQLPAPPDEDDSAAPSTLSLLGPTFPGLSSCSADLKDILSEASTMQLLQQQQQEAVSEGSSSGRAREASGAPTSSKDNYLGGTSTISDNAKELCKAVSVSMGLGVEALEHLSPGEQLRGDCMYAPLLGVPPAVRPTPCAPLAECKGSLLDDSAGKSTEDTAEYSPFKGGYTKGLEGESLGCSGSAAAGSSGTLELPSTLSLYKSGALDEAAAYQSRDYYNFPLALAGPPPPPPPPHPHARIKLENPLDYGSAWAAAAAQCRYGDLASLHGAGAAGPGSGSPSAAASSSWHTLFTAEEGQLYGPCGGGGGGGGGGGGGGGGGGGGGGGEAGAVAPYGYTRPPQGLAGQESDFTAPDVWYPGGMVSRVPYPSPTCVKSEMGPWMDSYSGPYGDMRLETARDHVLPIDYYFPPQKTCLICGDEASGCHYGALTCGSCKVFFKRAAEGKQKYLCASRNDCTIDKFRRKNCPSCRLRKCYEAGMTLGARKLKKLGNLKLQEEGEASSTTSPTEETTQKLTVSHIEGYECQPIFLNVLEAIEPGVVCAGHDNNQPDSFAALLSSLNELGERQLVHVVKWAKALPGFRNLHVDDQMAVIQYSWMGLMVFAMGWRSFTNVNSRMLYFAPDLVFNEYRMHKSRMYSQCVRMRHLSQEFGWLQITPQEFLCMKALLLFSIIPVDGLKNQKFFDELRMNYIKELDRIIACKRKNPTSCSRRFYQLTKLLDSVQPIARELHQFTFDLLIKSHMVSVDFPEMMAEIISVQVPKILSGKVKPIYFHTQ
In short: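 With R1881 held at 0.5 nM (final), compound effects on MMTV-luciferase expression in MDA-kb2 cells were scored by luminescence after a 16 hr, 37C incubation.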

[5] = qHTS assay to identify small molecule HDAC inhibitors (AID 1259364); note: potency is the fitted concentration of half-maximal effect;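 note: wild-type HCT-116 cells with endogenous class I/II HDAC activity; nearly all actives have a fitted effect of over 45% in size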
In short: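 Screening used wild-type human colon HCT-116 cells incubated overnight, dosed with compounds for 2 hours, and assayed with a homogeneous luminogenic HDAC I/II reagent for 30 minutes at room temperature.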

[6] = qHTS assay to identify small molecule HDAC inhibitors - cell viability counter screen (AID 1259365); note: series mostly up to about 92 µM; nearly all actives have a fitted effect of over 50% in size
In short: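 Luminescence from CellTiter-Glo, developed 30min at room temperature, reports viability of wild-type HCT-116 cells treated 2hr with compounds at 37 C and 5% CO2 after overnight plating.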

[7] = qHTS assay to identify small molecule agonists of the sonic hedgehog signaling (Shh) pathway - cell viability counter screen (AID 1259366); note: nearly all actives have a fitted effect of over 50% in size
In short: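 Cytotoxicity counter screen run in the same wells as the Shh reporter assay. NIH/3T3 cells carrying a Gli1 response element–driven luciferase were treated with DMSO-dissolved compounds for 24hr, and live-cell protease activity was measured with CellTiter-Fluor.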

[8] = qHTS assay to identify small molecule antagonists of the sonic hedgehog signaling (Shh) pathway - cell viability counter screen (AID 1259367); note: nearly all actives have a fitted effect of over 55% in size
In short: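 Tox21 library chemicals were tested on a Gli1-Luc NIH/3T3 clone (2,000 cells/well) stimulated by conditioned medium; viability was quantified as fluorescence from CellTiter-Fluor reagent added at 23 hr.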

[9] = qHTS assay to identify small molecule agonists of the sonic hedgehog signaling (Shh) pathway (AID 1259368; calls by dose curve;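 note: NIH/3T3-derived 3T3Gli1-Luc cells carrying a stable Gli1-driven firefly luciferase reporter; series mostly up to about 92 µM; nearly all actives have a fitted effect of over 15% in size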)
In short: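 Hedgehog pathway agonism scored by increased firefly luciferase luminescence in 3T3Gli1-Luc cells treated 24 hr at 37 C; detection used a 30 min room-temperature reagent incubation.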

[10] = qHTS assay to identify small molecule antagonists of the sonic hedgehog signaling (Shh) pathway (AID 1259369; calls by dose curve; note: nearly all actives have a fitted effect of over 45% in size)
In short: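 NIH/3T3 stable Gli1-Luc clone, 2,000 cells/well, 4hr settle; cpd + conditioned medium 24hr; Luc reagent 30min RT; luminescence.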

[11] = biological target: Estrogen receptor beta (Homo sapiens) (UniProt Q92731); assay: qHTS assay to identify small molecule agonists of the estrogen receptor beta (ER-beta) signaling pathway (AID 1259377; active = well fitted activation curve with a large enough effect in the signal ratio in the repeat runs, not every such curve was filed as active; the % refers to the signal ratio)
Estrogen receptor beta (Homo sapiens), sequence (Q92731 whole entry, looked up): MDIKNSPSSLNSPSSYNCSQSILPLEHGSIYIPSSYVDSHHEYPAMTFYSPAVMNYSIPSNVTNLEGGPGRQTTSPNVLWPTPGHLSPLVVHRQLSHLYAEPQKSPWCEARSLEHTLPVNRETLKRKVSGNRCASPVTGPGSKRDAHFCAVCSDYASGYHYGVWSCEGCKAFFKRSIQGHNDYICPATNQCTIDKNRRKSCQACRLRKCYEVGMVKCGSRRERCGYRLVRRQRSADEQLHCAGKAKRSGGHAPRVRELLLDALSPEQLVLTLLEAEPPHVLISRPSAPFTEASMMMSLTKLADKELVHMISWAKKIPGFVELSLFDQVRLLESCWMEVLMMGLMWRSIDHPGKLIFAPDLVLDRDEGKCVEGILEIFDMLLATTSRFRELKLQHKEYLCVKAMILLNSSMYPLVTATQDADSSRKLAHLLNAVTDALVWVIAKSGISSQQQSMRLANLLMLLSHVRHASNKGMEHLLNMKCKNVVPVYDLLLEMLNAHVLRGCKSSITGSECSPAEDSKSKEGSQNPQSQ
In short: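 HEK293T ER-beta-UAS-bla; 2% charcoal-stripped FBS; cells pre-incubated 6 hr, compound 16 hr, 37C/5% CO2; LiveBLAzer B/G FRET substrate 2 h RT; fluorescence intensity read.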

[12] = qHTS assay to identify small molecule agonists of the androgen receptor (AR) signaling pathway in the presence of an antagonist - cell viability counter screen (AID 1259379);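 note: MDA-kb2 human breast cancer cells carrying an MMTV luciferase reporter; series mostly up to about 92 µM; nearly all actives have a fitted effect of over 25% in size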
In short: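 MDA-kb2 viability measured by CellTiter-Fluor fluorescence in the same wells as the luciferase signal; nilutamide 3.0uM final; 15-point compound titration; 16 hr at 37C.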

[13] = qHTS assay to identify small molecule agonists of the estrogen receptor beta (ER-beta) signaling pathway - cell viability counter screen (AID 1259380); note: nearly all actives have a fitted effect of over 30% in size
In short: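 Measured: luminescence from CellTiter-Glo after 30 min at room temperature, added to wells already read for the LiveBLAzer FRET reporter (2 hr substrate); ER-beta-UAS-bla HEK293T cells had 16 hr compound treatment at 37C, 5% CO2.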

[14] = biological target: Androgen receptor (Homo sapiens) (UniProt P10275); assay: qHTS assay to identify small molecule agonists of the androgen receptor (AR) signaling pathway in the presence of an antagonist (AID 1259381; calls by dose curve; note: nearly all actives have a fitted effect of over 15% in size)
In short: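 Luminescent ONE-Glo read, 30min at room temperature, follows 16hr compound exposure (15 concentrations) of MDA-kb2 cells at 37C, 0% CO2, with nilutamide added at 3.0uM final.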

[15] = qHTS assay to identify small molecule antagonists of the estrogen receptor beta (ER-beta) signaling pathway - cell viability counter screen (AID 1259382); note: series mostly up to about 92 µM; nearly all actives have a fitted effect of over 55% in size
In short: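 Readout: luminescence, CellTiter-Glo, same wells as bla assay. System: ER-beta-UAS-bla GripTite HEK293T, 2% charcoal-stripped FBS. Exposure: compounds plus 1nM 17-beta-estradiol, 16 hr, 37C.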

[16] = biological target: Estrogen receptor (Homo sapiens) (UniProt P03372); assay: qHTS assay to identify small molecule antagonists of the estrogen receptor alpha (ER-alpha) signaling pathway using the BG1 cell line in the presence of 0.1 nM 17-beta-estradiol (AID 1259244); note: nearly all actives have a fitted effect of over 50% in size
Estrogen receptor (Homo sapiens), sequence (P03372 whole entry, looked up): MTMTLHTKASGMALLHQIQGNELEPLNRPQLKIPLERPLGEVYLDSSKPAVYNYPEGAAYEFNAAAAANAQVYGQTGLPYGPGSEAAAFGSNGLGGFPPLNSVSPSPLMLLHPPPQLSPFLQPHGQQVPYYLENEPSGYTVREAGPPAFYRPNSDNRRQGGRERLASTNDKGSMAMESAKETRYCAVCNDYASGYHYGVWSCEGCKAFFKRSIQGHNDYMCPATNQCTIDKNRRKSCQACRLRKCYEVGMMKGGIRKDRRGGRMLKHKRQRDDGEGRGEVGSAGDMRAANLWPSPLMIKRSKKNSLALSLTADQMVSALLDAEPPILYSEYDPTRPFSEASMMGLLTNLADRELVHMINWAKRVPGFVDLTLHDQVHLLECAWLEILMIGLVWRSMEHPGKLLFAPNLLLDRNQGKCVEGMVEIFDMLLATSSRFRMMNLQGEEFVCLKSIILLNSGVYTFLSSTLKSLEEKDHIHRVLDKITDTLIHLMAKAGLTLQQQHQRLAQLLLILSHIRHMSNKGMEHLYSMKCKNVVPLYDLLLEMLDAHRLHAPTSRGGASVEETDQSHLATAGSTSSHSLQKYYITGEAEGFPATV
In short: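 Compounds were tested against 0.1 nM (final) 17beta-estradiol in VM7Luc4E2 cells, which express full-length ER-alpha and an ERE-luciferase reporter; luminescence was recorded following 22 h exposure.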

[17] = biological target: Estrogen receptor beta (Homo sapiens) (UniProt Q92731); assay: qHTS assay to identify small molecule antagonists of the estrogen receptor beta (ER-beta) signaling pathway (AID 1259378; active = well fitted inhibition curve with a large enough effect in the signal ratio in the repeat runs, not every such curve was filed as active; the % refers to the signal ratio)
In short: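 ER-beta-UAS-bla HEK293T cells in 2% charcoal-stripped FBS medium treated with compound plus 1nM final 17-beta-estradiol for 16 hr at 37C. Beta-lactamase reporter read by FRET substrate fluorescence after 2 hours at room temperature.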

[18] = biological target: Estrogen receptor (Homo sapiens) (UniProt P03372); assay: qHTS assay to identify small molecule agonists of the estrogen receptor alpha (ER-alpha) signaling pathway in the presence of an antagonist (AID 1259383; calls by dose curve; note: top concentration of the series differs between compounds; nearly all actives have a fitted effect of over 15% in size)
In short: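 Quantitative HTS confirmation: compounds titrated at 15 concentrations onto estrogen-deprived VM7Luc4E2 cells carrying a four-ERE luciferase construct, with ICI-182,780 present at 10.0nM final. Signal is luminescence after 22hr exposure.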

[19] = qHTS assay to identify small molecule phospholipidosis (PLD) inducers (AID 1259344; active = well fitted curve in the direction sought with a large enough effect; an effect the other way counts as inactive or inconclusive)
In short: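 Image-based: LipidTOX Red pit count/intensity per well and per cell; HepG2, 24 h compound at 37 C, PFA fixation, Hoechst counterstain.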

[20] = qHTS assay to identify small molecule agonists or antagonists of the thyroid stimulating hormone receptor (TSHR) signaling pathway - wild type cell line counter screen (AID 1259384; calls by dose curve)
In short: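 Wild-type Hek293 cells, 800/well, 18 h at 37C, then compound with Ro20-1724 for 30 min RT. cAMP by HTRF (cAMP-d2/anti-cAMP cryptate), 1 h RT, fluorescence read. 15 concentrations, triplicates.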

| SMILES | Potency [1] | Potency [2] | Potency [3] | Potency [4] | Potency [5] | Potency [6] | Potency [7] | Potency [8] | Potency [9] | Potency [10] | Potency [11] | Potency [12] | Potency [13] | Potency [14] | Potency [15] | Potency [16] | Potency [17] | Potency [18] | Potency [19] | Potency [20] |
| --- | --- | --- | --- | --- | --- | --- | --- | --- | --- | --- | --- | --- | --- | --- | --- | --- | --- | --- | --- | --- |
| CCCCCCCC(=O)OCCCCCC | inactive | inactive | inactive | inactive | inactive | inactive | inactive | inactive | inactive | inactive | inactive | inactive | inactive | inactive | inactive |  |  |  |  |  |
| O=NN(CCCl)C(=O)NCCCl | 5.35 µM (active) | inactive | inactive | inactive |  | inactive | inactive | inactive | inactive |  | inactive | inactive | inactive | inactive | inactive | inactive | inactive | inactive |  |  |
| COc1ccc(C2C(=O)c3ccccc3C2=O)cc1 | inactive | inactive | inactive |  | 23.7 µM (active) | inactive |  |  | inactive | inactive | inactive | inactive | inactive |  | inactive | inactive | inactive | inactive | inactive |  |
| COC1CCC=CO1 (stereo not drawn) | inactive | inactive | inactive |  | inactive | inactive | inactive | inactive | inactive | inactive | inactive | inactive | inactive |  | inactive | inactive | inactive | inactive |  | inactive |
| CC1CCCC(=O)C1=O (stereo not drawn) | inactive | inactive | inactive | inactive | inactive | inactive | inactive | inactive | inactive | inactive | inactive | inactive | inactive | inactive | inactive | inactive | inactive | inactive |  |  |
| O=C(O)/C=C/c1ccc(O)c(O)c1 | inactive | inactive | inactive | inactive |  | inactive | inactive | inactive | inactive | inactive |  | inactive | inactive | inactive | inactive |  |  |  |  |  |
| COc1ccc(C(=O)NCc2ccc(OCCN(C)C)cc2)cc1OC | inactive | inactive | inactive |  | inactive | inactive | inactive | inactive | inactive | inactive | inactive | inactive | inactive |  | inactive | inactive | inactive | inactive | inactive |  |
| Cc1ccc(S(=O)(=O)NC(=O)NC2CCCCC2)cc1 | inactive | inactive | inactive |  | inactive | inactive | inactive | inactive | inactive | inactive | inactive | inactive | inactive |  | inactive | inactive | inactive | inactive | inactive |  |
